Test results published in PubChem BioAssay (NCATS).
Inconclusive results are not listed. Active and inactive are the calls of the source. Calls follow the shape of the dose curve; as a rule, active = well fitted cell-killing curve with a large enough effect; inconclusive = small, poorly fitted or top-dose-only effect, or effect the other way; inactive = no such curve, though single readings can be large or run the other way.

assay: Quantitative High-Throughput drug screen in 47 multiple myeloma cell lines against the NCATS MIPE library collection: MOLP8_DSMZ cell viability assay (AID 1918977); settings: MOLP8 myeloma viability, CellTiter-Glo ATP luminescence, 48 h; series mostly up to 45.8 µM; also: nearly all actives have a fitted effect of over 45% in size
From the text: PI: Beverly A. Mock Ph.D.
Laboratory of Cancer Biology and Genetics,
Center for Cancer Research, National Cancer Institute,
National Institute of Health, Bethesda, Maryland
Drug resistance and disease progression are common in multiple myeloma (MM) patients, underscoring the need for new therapeutic combinations. […] We hypothesized that effective combinations would reduce MYC expression and enhance p16 activity. […] These preclinical data identify potentially useful drug combinations for evaluation in drug-resistant MM and reveal potential mechanisms of combined drug sensitivity.
Described herein is the primary MIPE qHTS used to cherrypick compounds. Validated compounds were then further tested for potential synergistic activiy.
[1] Peat TJ, Gaikwad SM, Dubois W, Gyabaah-Kessie N, Zhang S, Gorjifard S, Phyo Z, Andres M, Hughitt VK, Simpson RM, Miller MA, Girvin AT, Taylor A, Williams D, D'Antonio N, Zhang Y, Rajagopalan A, Flietner E, Wilson K, Zhang X, Shinn P, Klumpp-Thomas C, McKnight C, Itkin Z, Chen L, Kazandijian D, Zhang J, Michalowski AM, Simmons JK, Keats J, Thomas CJ, Mock BA. Drug combinations identified by high-throughput screening promote cell cycle transition and upregulate Smad pathways in myeloma. Cancer Lett. 2023 Aug 1;568:216284. doi: 10.1016/j.canlet.2023.216284. Epub 2023 Jun 24. PMID: 37356470; PMCID: PMC10408729.
SEQUENCE No. (e.g., 1, 2, 3, etc.); […] (e.g., Cells, Incubation, Reagent, etc.); VALUE and DESCRIPTION.
1; Cells; 5 uL; white, solid bottom 1536-well Greiner assay plate.
2; Compounds; 23 nL; Kalypsis pin tool (Wako USA) equipped with a 1536-well pin head to transfer to the assay plates.
3; Incubation; 48 hours; 37C incubation.
4; Reagent;5uL; CellTiter Glo (Promega).
5; Detector; 425V; Luminescence; Viewlux PerkinElmer.
NOTES (numbers refer to Sequence numbers above)
1. The cell-based screening methods employed in this study were like those previously published. Briefly, the corresponding myeloma cell lines were screened in 1,536-well plates with 500 cells, 5-uL per well for inhibition of cell viability (assessed by measuring ATP levels with CellTiterGlo).
2. NCATS MIPE 4.0 library of approved and investigational drugs were added using the Kalypsis pin tool. Wells treated with DMSO only for 100% viability and media only for 0% viability were used as controls.
3. The assay plates were covered and incubated for 48 hours in a 37C, 5% CO2 incubator with controlled humidity.
4. After 48 hours, CellTilter-GloTM luminescent substrate mix (Promega) reagent was added to the assay plate and plates we incubated for 5 min at room temperature.
5. Signal was measured as median relative luminescence units on a ViewLux (PerkinElmer) multiplate reader.
[1] Heske CM, Davis MI, Baumgart JT, Wilson K, Gormally MV, Chen L, Zhang X, Ceribelli M, Duveau DY, Guha R, Ferrer M, Arnaldez FI, Ji J, Tran HL, Zhang Y, Mendoza A, Helman LJ, Thomas CJ. Matrix Screen Identifies Synergistic Combination of PARP Inhibitors and Nicotinamide Phosphoribosyltransferase (NAMPT) Inhibitors in Ewing Sarcoma. Clin Cancer Res. 2017 Dec 1;23(23):7301-7311. doi: 10.1158/1078-0432.CCR-17-1121. Epub 2017 Sep 12. PMID: 28899971; PMCID: PMC6636827.
Potency is read from the fitted curve at half-maximal effect.

SMILES | Potency
CCOC(=O)c1c(CSc2ccccc2)n(C)c2cc(Br)c(O)c(CN(C)C)c12 | 5.9 µM (active)
Cc1c(C(=O)Nc2ccc(N3C[C@@H](C)O[C@@H](C)C3)nc2)cccc1-c1ccc(OC(F)(F)F)cc1 | 13.2 µM (active)
Cc1cccc(Nc2nc(N[C@@H]3CCCC[C@H]3N)ncc2C(N)=O)c1 | 14.8 µM (active)
COc1cc([C@@H]2c3cc4c(cc3[C@@H](O[C@@H]3O[C@@H]5CO[C@@H](C)O[C@@H]5[C@H](O)[C@@H]3O)[C@H]3COC(=O)[C@H]23)OCO4)cc(OC)c1O | inactive
C=CCc1cccc(C=NNC(=O)CN2CCN(Cc3ccccc3)CC2)c1O | 6.62 µM (active)
CCOC(=O)[C@H]1O[C@H]1C(=O)N[C@@H](CC(C)C)C(=O)NCCC(C)C | inactive
CC1(C)CC(=O)c2c(C(F)(F)F)nn(-c3ccc(C(N)=O)c(NC4CCC(O)CC4)c3)c2C1 (stereo not given) | 0.0418 µM (active)
CC[C@H](C)C(=O)O[C@H]1C[C@H](O)C=C2C=C[C@H](C)[C@H](CC[C@@H](O)C[C@@H](O)CC(=O)O)[C@H]21 | inactive
c1ccc(CNc2nc(N3CCOc4ccccc43)nc3c2CCCC3)cc1 | inactive
CN1CCN(c2cccc(Nc3nc4c(-c5ccc(S(C)(=O)=O)cc5)cccn4n3)c2)CC1 | 9.35 µM (active)
COc1ccnc(CS(=O)c2nc3ccc(OC(F)F)cc3[nH]2)c1OC (stereo not given) | inactive
O=C(CO)N1CCC(c2[nH]nc(-c3ccc(Cl)cc3)c2-c2ccncn2)CC1 | inactive
Cn1c(=O)c(-c2c(Cl)cccc2Cl)cc2cnc(Nc3cccc(C(=O)O)c3)nc21 | 2.09 µM (active)
CCOC(=O)[C@H](CCc1ccccc1)N[C@@H](C)C(=O)N1CCCC1C(=O)O (stereo not given in full) | inactive
CCC[C@H](Nc1nc(-c2ccc(NC(=O)NCC)c(OC)c2)ncc1C)c1cccnc1 | 0.0662 µM (active)
CCCCCOC(=O)Nc1nc(=O)n([C@@H]2O[C@H](C)[C@@H](O)C2O)cc1F (stereo not given in full) | inactive
COc1ccc(-c2nc3ccc(C4=NNC(=O)CC4C)cc3[nH]2)cc1 (stereo not given) | inactive
CN1CCN(c2ncc(-c3cc(Cl)cc(Cl)c3Cl)c(N)n2)CC1 | inactive
O[C@@H](COc1cccc2ncccc12)CN1CCN(C2c3ccccc3[C@@H]3[C@H](c4ccccc42)C3(F)F)CC1 (stereo not given in full) | 23.5 µM (active)
CC(NCCc1ccc(O)cc1)C(O)c1ccc(O)cc1 (stereo not given) | inactive

SMILES | Potency
CN1CCc2c(n(Cc3ccc(C(=O)NO)cc3)c3ccccc23)C1 | 18.7 µM (active)
O=C(Nc1ncc(SCCN2CCCC2)s1)[C@]1(c2ccc(S(=O)(=O)C3CC3)cc2)C[C@@H]1C1CCCCC1 | 16.6 µM (active)
COc1cccc(OC)c1-c1cc(C(=O)NC2(C(=O)O)C3CC4CC(C3)CC2C4)nn1-c1ccnc2cc(Cl)ccc12 (stereo not given) | inactive
COC(=O)[C@H](c1ccccc1Cl)N1CCc2sccc2C1 | inactive
Cc1cn([C@@H]2C[C@@H](O)[C@H](CO)O2)c(=O)[nH]c1=O | inactive
C[C@]12C=CC(=O)C=C1CC[C@@H]1[C@@H]2[C@@H](O)C[C@@]2(C)[C@@H]1CC[C@]2(O)C(=O)CO | 0.0743 µM (active)
COc1c(C)cnc(Cn2cnc3c(Cl)nc(N)nc32)c1C | 0.0935 µM (active)
Cc1nc(NC(=O)N2CCC[C@@H]2C(N)=O)sc1-c1csc(C(C)(C)C)n1 | 0.166 µM (active)
CC(C)[C@H](O)C(=O)N[C@@H](C)C(=O)N[C@@H]1C(=O)N(C)CCc2ccccc21 | 0.0053 µM (active)
N#CC(c1ccnc(NCCc2cccnc2)n1)c1nc2ccccc2s1 (stereo not given) | inactive
O=C(C=Cc1ccc(O)cc1)c1ccc(O)cc1O | 14.8 µM (active)
CC1=C(C(=O)Nc2cc3cn[nH]c3cc2F)C(c2ccc(C(F)(F)F)cc2)CC(=O)N1 (stereo not given) | inactive
CC(C)CNc1ccnc(NCc2csc(-c3ccccc3)n2)n1 | 20.9 µM (active)
Cc1cc(NC(=O)Nc2ccc(N(C)C)cc2)c2cc(F)cc(F)c2n1 | 23.5 µM (active)
CC(C)c1onc(-c2c(Cl)cccc2Cl)c1COc1ccc(C=Cc2cccc(C(=O)O)c2)c(Cl)c1 | inactive
O=C(Nc1cccc(C(F)(F)F)c1)Nc1cc(S(=O)(=O)NC2CC2)ccc1-c1ccsc1 | 4.18 µM (active)
O=C(O)CCC=CCC[C@@H]1[C@H](N2CCCCC2)[C@@H](O)C[C@@H]1OCc1ccc(-c2ccccc2)cc1 | inactive
O=C(c1ccc(C=Cc2n[nH]c3ccccc23)cc1)N1CCNCC1 | 16.6 µM (active)
COc1ccc(-c2cc3nccn3c(Nc3ncccc3C(N)=O)n2)cc1OC | 3.72 µM (active)
CO[C@H]1/C=C\O[C@@]2(C)Oc3c(C)c(O)c4c(O)c(c(C=NN5CCN(C6CCCC6)CC5)c(O)c4c3C2=O)NC(=O)C(C)=CC=C[C@H](C)[C@H](O)[C@@H](C)[C@@H](O)[C@@H](C)[C@H](OC(C)=O)[C@H]1C | 8.33 µM (active)
